A selection: hits, their analogues and other compounds. The true share with any hit is near 2.3%.
Coupling enz – inhibits coupling enzyme system, counter-screen for aldolase hits; coupling enzyme system counterscreen, AmpLite Red fluorescence; activity change, negative = inhibition, % at 58.2 µM, hits read low; 290,000 tested, 0.67% active; in the data active = activity change below about -30%
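Coupling enzymes only (glyceraldehyde-3-phosphate) + compound, at 57.5 uM final, 10 min RT; add substrate/coupling/AmpLite Red mix, 20 min RT; fluorescence ex 525/em 598 nm. Actives flag coupling-system interference.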
Tau fibril ThT – tau fibrillization inhibition (ThT binding) | P10636 | recombinant tau K18 P301L, heparin-induced fibrillization, ThT fluorescence | Potency, µM (doses to about 57.4 µM), without a hit: at the highest dose activity, negative = inhibition, usual class: inhibitors | 270,000 tested, 2.1% active; also: potency is read from the fitted curve at half-maximal effect; nearly all actives have a fitted effect of over 55% in size
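Fibril formation assay: tau K18 P301L at 15 uM with trace Alexa 594 label, heparin inducer 20 uM, pH 7 sodium acetate buffer, 37 C for 6 hr; endpoint ThT signal.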
Tau fibril FP – tau fibrillization inhibition (FP). K18 P301L tau heparin fibrillization, Alexa594 FP, 6 h. Potency, µM (top dose mostly 57.7 µM), for inactives: at the highest dose activity, negative = inhibition, hits mostly inhibitors. 280,000 tested, 0.39% active; also: potency is read from the fitted curve at half-maximal effect; nearly all actives have a fitted effect of over 55% in size
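Steps: dispense K18 P301L tau (15 uM plus 0.24 uM Alexa 594 tracer, final) in pH 7 sodium acetate; add compound; add heparin (20 uM final); incubate 6 hr, 37 C; add ThT (30 uM final); after 1 hr ambient, read FP.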
USP1 inh – USP1/UAF1 (human) deubiquitinase inhibition; O94782; recombinant USP1/UAF1, Ub-Rhodamine cleavage fluorescence; Potency, µM (highest dose often 57.1 µM), without a hit: at the top dose activity change, negative = inhibition, actives largely listed as inhibitors; 390,000 tested, 0.23% active; AID 743255; also: potency is read from the fitted curve at half-maximal effect; nearly all actives have a fitted effect of over 60% in size
Target sequence (O94782 whole entry, looked up): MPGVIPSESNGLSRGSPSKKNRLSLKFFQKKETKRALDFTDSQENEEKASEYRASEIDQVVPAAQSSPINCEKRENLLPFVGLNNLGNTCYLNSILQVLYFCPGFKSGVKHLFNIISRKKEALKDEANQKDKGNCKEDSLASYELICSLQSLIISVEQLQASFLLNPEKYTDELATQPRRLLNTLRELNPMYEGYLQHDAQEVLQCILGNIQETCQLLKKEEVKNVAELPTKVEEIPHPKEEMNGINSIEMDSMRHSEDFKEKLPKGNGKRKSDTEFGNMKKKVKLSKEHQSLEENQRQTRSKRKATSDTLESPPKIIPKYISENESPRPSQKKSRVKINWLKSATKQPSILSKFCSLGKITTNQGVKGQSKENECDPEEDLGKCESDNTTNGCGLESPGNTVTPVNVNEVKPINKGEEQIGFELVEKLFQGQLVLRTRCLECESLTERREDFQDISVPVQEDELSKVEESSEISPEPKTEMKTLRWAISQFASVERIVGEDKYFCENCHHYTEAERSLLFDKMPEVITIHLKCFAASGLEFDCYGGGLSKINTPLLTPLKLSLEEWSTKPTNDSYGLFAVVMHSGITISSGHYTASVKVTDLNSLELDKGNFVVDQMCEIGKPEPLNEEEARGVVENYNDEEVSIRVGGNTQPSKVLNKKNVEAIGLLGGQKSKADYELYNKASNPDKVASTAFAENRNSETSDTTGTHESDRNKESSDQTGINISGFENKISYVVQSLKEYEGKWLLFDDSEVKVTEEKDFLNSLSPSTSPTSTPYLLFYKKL
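In this screen, compounds sit with the deubiquitinase complex (1nM) for 15 min at room temperature before Ub-Rho is added at 150nM final. Fluorescence rise is then followed for 6 reads every 60 seconds.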
Tau fluor cs – counter-screen for tau fibril formation inhibitors. Potency, µM (series often up to 57.7 µM), inactives show at the highest dose activity change, negative = decrease. 280,000 tested, 0.93% active. tau K18 P301L Alexa594 fluorescence, heparin fibrillization; also: potency is read from the fitted curve at half-maximal effect; nearly all actives have a fitted effect of over 55% in size
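Human tau K18 P301L (15 uM unlabeled, 0.24 uM Alexa 594-labeled) in 100 mM sodium acetate pH 7 with 20 uM heparin, 6 hr at 37 C. ThT 30 uM added, 1 hr ambient; Alexa 594 FP and total fluorescence read at 555/632 nm.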
Starred values were filed as active, the others as inactive; [ ] = dose if it differs, or a comment. Unless noted, calls follow the shape of the dose curve; as a rule, active = well fitted curve in the direction sought with a large enough effect; inconclusive = small, poorly fitted or top-dose-only effect, or another doubt; inactive = no such curve, though single readings can be large; an effect the other way counts as inactive or inconclusive. % is scaled to controls: 0 for no effect and ±100 for the full control effect.

Results for COc1ccc(NC(=O)Nc2nnc(CC(=O)Nc3ccccc3)s2)cc1 ?
Coupling enz: 2.8; Tau fibril FP: 1.2%; USP1 inh: -4.7%; Tau fluor cs: -25.8%

What do the screens show for `Cn1c(=O)oc2cc(S(=O)(=O)NCCC(=O)Nc3ccc(F)c(Cl)c3)ccc21`?
Tau fibril ThT: -14.2%; Tau fibril FP: 2.1%; USP1 inh: -11.9%; Tau fluor cs: -27.3%

How did CCOc1ccccc1CNC(=O)CN1C(=O)c2cccnc2Oc2ccc(Cl)cc21 do in these assays?
Tau fibril ThT: -4.1%; Tau fibril FP: 2.5%; USP1 inh: -10.4%; Tau fluor cs: 0.2%

How did CC12CCC(=O)N1C(C(=O)N1CCN(S(=O)(=O)c3cccc(C(F)(F)F)c3)CC1)CS2 (centres undefined) do in these assays?
USP1 inh: -6.7%

How did O=C1C(Cl)=C(Nc2ccccc2O)C(=O)N1CCc1ccccc1 do in these assays?
Coupling enz: 0.0; Tau fibril ThT: 10µM*; Tau fibril FP: inconclusive; USP1 inh: -5.3%; Tau fluor cs: inconclusive

What do the screens show for `COc1ccc(C=CC(=O)c2ccc(OC)c(OC)c2)cc1O`?
USP1 inh: -7.6%

Results for COc1ccc(Cl)cc1Nc1nc(-c2sc(NC(=O)C(C)(C)C)nc2C)cs1 ?
Coupling enz: 2.7; Tau fibril ThT: inconclusive; Tau fibril FP: inconclusive; USP1 inh: -33.7%; Tau fluor cs: inconclusive

What do the screens show for `O=C(NCc1nc(-c2ccc(C(F)(F)F)cc2)no1)Nc1ccc(OC(F)(F)F)cc1`?
Coupling enz: -4.7; Tau fibril FP: 7.94µM*; USP1 inh: -12.4%; Tau fluor cs: -15.2%

What do the screens show for `Cc1cc(/C=N\NC(=O)COc2cccc3cccnc23)c(C)n1-c1ccccc1`?
Coupling enz: 6.5; Tau fibril ThT: 25.1µM*; Tau fibril FP: -10.8%; USP1 inh: -22.1%; Tau fluor cs: inconclusive

How did C/C(=N/Nc1ccc(F)cc1)c1ccc(Cl)s1 do in these assays?
Coupling enz: -0.4; Tau fibril ThT: inconclusive; Tau fibril FP: 7.4%; USP1 inh: -16.6%; Tau fluor cs: 14.1µM*[quencher]

What do the screens show for `CC1=C(C#N)c2nc(N)c(C#N)c(C)c2/C1=C\c1ccc(-c2ccccc2C(=O)O)o1`?
Coupling enz: 2.3; Tau fibril ThT: 8.91µM*; Tau fibril FP: inconclusive; USP1 inh: inconclusive; Tau fluor cs: inconclusive

Results for COCCn1c(SCC(=O)NNC(=O)c2ccccc2)nc2ccccc21 ?
USP1 inh: -17.5%

How did C=CCN=c1scc(-c2ccco2)n1/N=C/c1ccc(O)c(O)c1O do in these assays?
Coupling enz: -34.7*; Tau fibril ThT: 6.31µM*; Tau fibril FP: inconclusive; USP1 inh: -20.1%; Tau fluor cs: 7.94µM*[quencher]

How did O=C1c2ccccc2C(=O)c2c1ccc(O)c2O do in these assays?
Coupling enz: -0.2; Tau fibril ThT: 8.91µM*; Tau fibril FP: -7.4%; USP1 inh: inconclusive; Tau fluor cs: inconclusive

Results for Cc1cccc(NC(=O)Cn2c(O)c(N=NC(=O)c3ccccc3O)c3ccccc32)c1 ?
Coupling enz: 3.4; Tau fibril ThT: 15.8µM*; Tau fibril FP: 0.0%; USP1 inh: -15.1%; Tau fluor cs: inconclusive

How did C/C1=C\[C@@H](O)C(C(C)C)C(OC(=O)c2ccc(O)cc2)C/C(C)=C/CC1 (some centres undefined) do in these assays?
Coupling enz: 0.5

Results for O=C(CC1SC(N2CCCC2)=NC1=O)Nc1ccc(C(=O)NCc2ccc(F)cc2)cc1 (centres undefined) ?
USP1 inh: -11.7%

What do the screens show for `CC/C(=N\Nc1ccc([N+](=O)[O-])cc1[N+](=O)[O-])c1ccc(O)cc1`?
Coupling enz: 2.1; USP1 inh: -19.8%

Results for Clc1ccc(Cn2c(/C=C/c3ccco3)nc3ccccc32)cc1 ?
Coupling enz: -0.5; Tau fibril ThT: inconclusive; Tau fibril FP: -2.4%; USP1 inh: -22.0%; Tau fluor cs: -8.0%

What do the screens show for `Nc1cccc2c1C(=O)N(C(=O)/C=C/c1cccc(F)c1)C2=O`?
Coupling enz: -0.7; Tau fibril ThT: 14.1µM*; Tau fibril FP: inconclusive; USP1 inh: -21.9%; Tau fluor cs: -15.7%

What do the screens show for `Oc1cc(-n2cccn2)c(O)cc1-n1cccn1`?
Coupling enz: -7.4; Tau fibril ThT: 15.8µM*; Tau fibril FP: inconclusive; USP1 inh: -9.4%; Tau fluor cs: 15.8µM*[quencher]

Results for O=C1CSC(=S)N1Cc1cccnc1 ?
Coupling enz: -29.1; Tau fibril ThT: 31.6µM*; Tau fibril FP: -10.8%; USP1 inh: inconclusive; Tau fluor cs: -6.3%

Results for O=C(OCn1ncc(Br)c(Br)c1=O)c1ccccc1Cl ?
Coupling enz: 5.1; Tau fibril ThT: 8.91µM*; Tau fibril FP: inconclusive; USP1 inh: -26.3%; Tau fluor cs: -20.1%

How did Cc1ccc(N=Nc2c(C)[nH]n(C(N)=S)c2=O)cc1C do in these assays?
Coupling enz: 3.3; Tau fibril ThT: 4.47µM*; Tau fibril FP: 5.3%; USP1 inh: -21.6%; Tau fluor cs: -3.9%

How did Nc1nc(Nc2ccccc2F)sc1C(=O)c1ccc(Cl)cc1 do in these assays?
Tau fibril ThT: 25.1µM*; Tau fibril FP: -2.0%; USP1 inh: -8.3%; Tau fluor cs: 15.8µM*[quencher]

How did Cc1cc2n(n1)C(c1c[nH]c3ccccc13)Nc1ccccc1-2 (centres undefined) do in these assays?
Coupling enz: 0.7; Tau fibril ThT: inconclusive; Tau fibril FP: 28.2µM*; USP1 inh: -21.9%; Tau fluor cs: 25.1µM*[quencher]

How did Cc1cccc(NC(=O)CCS(=O)(=O)c2cccc3nsnc23)c1C do in these assays?
Coupling enz: -1.2; Tau fibril ThT: 20µM*; Tau fibril FP: inconclusive; USP1 inh: -19.9%; Tau fluor cs: -22.2%

How did C=C(C)COc1ccc(-c2nc(N)ncc2-c2ccc(Br)cc2)c(O)c1 do in these assays?
Coupling enz: -4.6; USP1 inh: -13.7%

Results for Cc1ccc(O)c(-c2ccnc3cc(-c4ccc(Cl)cc4)nn23)c1 ?
Tau fibril ThT: 4.6%; Tau fibril FP: 31.6µM*; USP1 inh: -19.5%; Tau fluor cs: inconclusive

How did CC(C)Cn1c(=O)c2ccccc2n2c(CCC(=O)N3CCN(c4ccccc4)CC3)nnc12 do in these assays?
Tau fibril ThT: inconclusive; Tau fibril FP: 4.5%; USP1 inh: inconclusive; Tau fluor cs: -20.8%

What do the screens show for `COc1ccc(OC)c(NS(=O)(=O)c2cc3c(cc2Cl)N(C(C)=O)CCO3)c1`?
Tau fibril ThT: 0.0%; Tau fibril FP: -11.5%; USP1 inh: -12.0%; Tau fluor cs: -6.9%

How did O=C(Nc1ccc(OCC(F)(F)C(F)F)c(C(F)(F)F)c1)c1ccccc1O do in these assays?
Coupling enz: 0.2; Tau fibril ThT: inconclusive; Tau fibril FP: 25.1µM*; USP1 inh: inconclusive; Tau fluor cs: inconclusive

Screening data from PubChem BioAssay.
